Values without a mark were called inactive. The rule behind the calls is not given here.

For the assay, the target named is Pantothenate synthetase (Mycobacterium tuberculosis (strain ATCC 25618 / H37Rv)) (UniProt P9WIL5). Nature of the assay: Recombinant Mtb pantothenate synthetase (PanC) inhibitors, coupled enzyme, confirmatory (AID 375).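 Note: 0% = full reaction with vehicle and 100% = no enzyme background.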 The conditions noted are these: coupled enzyme assay; at 10 µM, stronger effect = higher value.
Sequence of Pantothenate synthetase (Mycobacterium tuberculosis (strain ATCC 25618 / H37Rv)) (P9WIL5 whole entry, looked up): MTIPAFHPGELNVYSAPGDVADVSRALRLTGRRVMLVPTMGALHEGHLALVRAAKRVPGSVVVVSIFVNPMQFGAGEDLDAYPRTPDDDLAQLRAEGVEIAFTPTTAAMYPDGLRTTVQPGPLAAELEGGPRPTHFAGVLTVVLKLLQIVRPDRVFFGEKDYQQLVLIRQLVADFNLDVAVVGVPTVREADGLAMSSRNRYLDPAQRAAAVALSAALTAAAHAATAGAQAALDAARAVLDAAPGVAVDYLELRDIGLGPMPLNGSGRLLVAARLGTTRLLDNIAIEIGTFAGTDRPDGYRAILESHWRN
Consider `COc1ccc(CCNC(=O)CC2COc3ccccc3O2)cc1OC` (stereo not drawn), for which the inhibition is 0%.
Under `Nc1nc(Cl)nc2c1ncn2[C@@H]1O[C@H](CO)[C@@H](O)[C@H]1O` stands 3%; under `CCN(CCCNC(=O)C1CCCN(S(=O)(=O)c2cnc[nH]2)C1)c1ccccc1` (stereo not drawn), 1%; under `CC(=O)NCC(=O)OC(C)C(=O)Nc1ccc(C(C)=O)cc1` (stereo not drawn), 3%.
For `O=C(Oc1ccc2c(c1)CCC2)N1CCOCC1` the value was 0%.
As for `O=C(NCCC1=CCCCC1)C1CC(=O)N(C2CCCCCC2)C1` (stereo not drawn), the inhibition is 2%.
Turning to `COc1ccccc1NC(=O)C(O)C(O)C(=O)Nc1ccccc1OC` (stereo not drawn), the inhibition is 3%.
Take `COC(=O)n1c(=S)oc2cc(Cl)ccc21`: the inhibition was 0%.
Take `Cc1ccc(C)c(NC(=O)c2ccc3c(c2)N(Cc2ccc(F)cc2)C(=O)CS3=O)c1` (stereo not drawn): the inhibition was 0%.
Regarding `CC(C)C(=O)Nc1ccc(C(=O)NCc2cccnc2)cc1`, the inhibition was 0%.
Regarding `COc1ccc(NC(=O)CSc2c(C)nn(-c3nnc(C)c(=O)[nH]3)c2C)cc1`, the inhibition is 0%.
As for `O=C1C(C=NCCCn2ccnc2)=C(O)c2ccccc21`, the inhibition is 8%.
`CC1(C)S[C@@H]2[C@H](NC(=O)[C@H](N)c3ccccc3)C(=O)N2[C@H]1C(=O)O`: the inhibition was 2%.
As to `Cc1cc(C)cc(NS(=O)(=O)c2ccc3[nH]cc(C(=O)NCc4ccco4)c(=O)c3c2)c1`, the inhibition was 0%.
Take `CCOC(=O)c1cccc(NC(=O)C2CCN(S(=O)(=O)c3cccs3)CC2)c1`: the inhibition was 0%.
With `COc1cc(OC)cc(-c2nnc(SCC(=O)Nc3cc(C)on3)o2)c1`, the inhibition is 2%.
For `CC(C)COc1nc2ccccc2nc1C(C#N)C(=O)NC1CCCCC1` (stereo not drawn) the value was 0%.
In the case of `c1ccc(-c2cn3c4c(sc3n2)CCCC4)cc1`, the inhibition was 3%.
On to `Cc1occc1-c1nnc(SCC(=O)c2ccc(F)cc2)n1Cc1ccco1`, for which the inhibition is 3%.
On to `CC(C)(CO)NC(=O)CCCOc1ccc(Cl)cc1Cl`, for which the inhibition was 0%.
On to `CCc1ccccc1OCCCCN1CCCC1`, for which the inhibition was 0%.
In the case of `COc1ccc(C(C(C(=O)c2ccco2)N2CCOCC2)N2CCOCC2)cc1` (stereo not drawn), the inhibition is 11%.
As for `COc1ccc(C2CC(c3ccc(C)cc3)Nc3ncnn32)cc1` (stereo not drawn), the inhibition is 0%.

The inhibition is the drop in the measured response relative to a control, in per cent.

For the origin of these results see PubChem BioAssay.
